We go through 40 compounds from PubChem BioAssay (NCI).

About 83,000 compounds went through this panel and 20% of them were active in at least one assay; those are over-represented in the sample as a whole.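 Step 1: grow cells in 96-well plates. Step 2: add test compound at a single concentration. Step 3: incubate 48 h. Step 4: record percent growth.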 A number with no mark means an inactive call. Active and inactive are the calls of the source.

This assay concerns IGROV1 ovarian. Kind of assay: NCI-60 one-dose screen, 48 h (100 = growth as untreated, 0 = no growth, -100 = all killed). To be noted: 10 µM. The method, then:
Growth inhibition of the IGROV1 human tumor cell line is measured as a screen for anti-cancer activity. Cells are grown in 96 well plates and exposed to the test compound for 48 hours. Compounds are tested at a single concentration, which is 10^-5 M for most compounds. The reported endpoint is percent growth (GI% or GIPRCNT), where numbers from 0 - 100% represent growth inhibition, and numbers from -100% - 0 represent cell death. For example, a value of 40 represents 60% growth inhibition. A value of 0 means no net growth occurred over the course of the experiment. A value of -40 indicates 40% of cells at the beginning of the experiment died by the end of the experiment. A value of -100 means all cells are dead at the end of the experiment.
NCI-60 Human Tumor Cell Lines Screen was performed using the standard one-dose NCI protocol, which is described in more detail at https://dtp.cancer.gov/discovery_development/nci-60/default.htm.
Compounds with GIPRCNT values below 10 were considered active. Activity score was based on GIPRCNT using the following formula: […]
Score is 0 for GIPRCNT values of 100 or above, 50 for GIPRCNT values of 0, and 100 for GIPRCNT values of -100.
For `Nc1nnc(-c2c[nH]c3ncc(Br)cc23)c(-c2c[nH]c3ccc(Br)cc23)n1`, the growth is 36.5%. On to `CC1(C)CC(=O)C2=C(C1)N(Cc1ccc(C(=O)O)cc1)C1=C(C(=O)CC(C)(C)C1)C2c1ccc(Cl)cc1`, for which the growth is 107%. As for `Fc1ccc(-c2csc(Nc3cccc(Nc4nc(-c5ccc(F)cc5)cs4)c3)n2)cc1`, the figure is 41.8%; as for `CC1(C)CC[C@]2(C(=O)O)CC[C@]3(C)C(=CCC4[C@@]5(C)C[C@@H](O)[C@@H]6OC(c7cccc(F)c7)OC[C@@]6(C)C5CC[C@]43C)C2C1` (stereo not given in full), 75.4%; as for `COc1ccc2[nH]cc(-c3nc(N)nnc3-c3cn(C)c4ncc(Br)cc34)c2c1`, 3.82% (active). As for `O=C1NC(=S)S/C1=C\c1cn(-c2ccccc2)nc1-c1ccc([N+](=O)[O-])cc1`, the figure is 29.2%; as for `O=C(Nc1ccc(OCc2ccc(Cl)cc2)cc1)Nc1ccc(Cl)c(C(F)(F)F)c1`, 47.6%. As for `CCOC(=O)C1=C(N)N(c2ccc(C)cc2)C2=C(C(=O)CC(C)(C)C2)C1c1ccccc1Br` (stereo not given), the figure is 110%; as for `COc1ccc(OC)c(-n2cc(C#N)c(N)c2C(=O)c2ccc(Cl)cc2Cl)c1`, 53.3%; as for `COc1ccc(NCc2cn(-c3ccc(C(=O)O)cc3)nc2-c2ccc(F)cc2)cc1C(F)(F)F`, 49.9%. Turning to `O=C(c1ccccc1)c1ccc2nc(-c3ccccc3Br)[nH]c2c1`, the growth was -58.9% (active). In the case of `O=C1NC2C=CC=CC2/C1=C1/SC(=S)N(C2CC(=O)N(c3ccc(Br)cc3)C2=O)C1=O` (stereo not given), the growth is 100%. As for `COc1cc2oc(-c3cccc(C(=O)Nc4ccc(Cl)cc4)c3)cc(=O)c2c(OCCNC(=O)[C@@H](N)CO)c1OC`, the figure is 57.9%.

Turning to `COc1ccc(C2c3sc4ccc(C)cc4c3Oc3nc(N)nc(N)c32)cc1` (stereo not given), the growth was 79.1%.

On to `COc1cc2oc(-c3cccc(C(=O)Nc4ccc(Cl)cc4)c3)cc(=O)c2c(OCCN)c1OC`, for which the growth was -73.7% (active). As for `O=C(c1ccc(F)cc1)C(c1c[nH]c2ccccc12)c1c[nH]c2ccccc12`, the figure is 49.9%; as for `Cn1cc(/C=C(/SS/C(=C/c2cn(C)c3cccc(C(=O)O)c23)C(=O)O)C(=O)O)c2c(C(=O)O)cccc21`, 113%. `O=C(Nc1ccc(OCc2ccc(F)cc2)cc1)Nc1ccc(Cl)c(C(F)(F)F)c1`: the growth is 43.6%.

Regarding `COC(=O)CNC(=O)COc1c(OC)c(OC)cc2oc(-c3cccc(C(=O)Nc4ccc(Cl)cc4)c3)cc(=O)c12`, the growth was 58.4%. As for `COc1ccc(Cc2nn(CC(=O)N/N=C/c3ccc(Br)cc3)c(=O)c3c(C)noc23)cc1`, the figure is 37.6%; as for `Cc1ccc(-c2nc(C#N)c(S(=O)(=O)N3CCN(S(C)(=O)=O)CC3)o2)cc1`, 54.9%; as for `C#C[C@]1(O)CC[C@H]2[C@@H]3CC=C4c5sc(Nc6ccc(C(F)(F)F)cn6)nc5CC[C@]4(C)[C@H]3CC[C@@]21C`, 8.57% (active). As for `COc1cc(C2CC(c3ccccc3)=Nc3c(N)nc(N)nc3N2)ccc1Oc1nc(NCCO)nc(N2CCOCC2)n1` (stereo not given), the growth was 93%.

On to `C#C[C@]1(O)CC[C@H]2[C@@H]3CC=C4c5sc(Nc6ccc(N(C)C)cc6)nc5CC[C@]4(C)[C@H]3CC[C@@]21C`, for which the growth is 9.97% (active). As for `COc1cc(C2CC(c3ccc(Oc4ccc(Cl)cc4)cc3)=NN2c2nc(-c3ccc(Cl)cc3)c(C#N)c(N3CCOCC3)n2)cc(OC)c1OC` (stereo not given), the figure is 106%; as for `C#C[C@]1(O)CC[C@H]2[C@@H]3CC=C4c5sc(Nc6cc(C)cc(C)n6)nc5CC[C@]4(C)[C@H]3CC[C@@]21C`, 26.2%.

In the case of `Cc1ccc2c(c1)C(=O)/C(=C/c1ccc([N+](=O)[O-])cc1)S2`, the growth was 63.8%. Turning to `COc1ccc(Cn2cc(C#N)c(N)c2C(C)=O)c(OC)c1`, the growth was 112%.

`O=[N+]([O-])c1cccc(-c2nnc3c(/C=C/c4ccccc4O)nc4ccccc4n23)c1`: the growth is 68.8%. For `Cn1cc(-c2cc3nc(-c4c[nH]c5ccccc45)cc(N)n3n2)c2cc(Cl)ccc21`, the growth was -64.5% (active). For `Cc1cc(N=C2NC(=O)S/C2=C\c2ccc(F)cc2)n[nH]1`, the growth was 25.3%. As for `CCn1c(SCC(=O)Nc2ccc(-c3nc4ccccc4[nH]3)cc2)nc2ccccc2c1=O`, the figure is -52.5% (active); as for `O=C(CC(=O)Nc1ccc(Oc2ncnc3scc(Nc4n[nH]c(=S)s4)c23)cc1)Nc1ccc(Br)cc1`, 106%. As for `Cc1ccc2sc3c(c2c1)Oc1nc[nH]c(=O)c1C3c1cccc(F)c1` (stereo not given), the figure is 89.2%; as for `COc1ccc(C(=O)COc2ccc(NC(=O)Nc3ccccc3)cc2)cc1`, 94.8%. Consider `CC1[C@H]2[C@H](C[C@H]3[C@@H]4CC=C5c6sc(Nc7cccc(Cl)n7)nc6CC[C@]5(C)[C@H]4CC[C@@]32C)O[C@]12CC[C@@H](C)CO2` (stereo not given in full), for which the growth was 99.2%.

Take `Cn1cc(-c2cc(N)n3nc(-c4cn(C)c5ccccc45)cc3n2)c2cc(F)ccc21`: the growth was -41.5% (active). As for `CCOc1ccc(/C=N/NC(=O)Cn2nc(Cc3ccc(OC)cc3)c3onc(C)c3c2=O)cc1`, the figure is 25.7%; as for `Fc1ccc(/C=C/c2nc3ccccc3n3c(-c4ccc(Cl)cc4)nnc23)cc1`, 72.2%. As for `COc1cc(-c2nc3ccc(C)cc3[nH]2)ccc1OCc1nnc(-c2ccccc2Br)o1`, the figure is 90.3%.
